# Assay outcomes: PubChem BioAssay, The Scripps Research Institute Molecular Screening Center
# MITF inh = MITF inhibitors, primary screen, biochemical, AlphaScreen, human | AlphaScreen MITF homodimerization, bead proximity signal | inhibition, % at 2.6 µM | hit rate 0.91% among 650,000 | AID 1259374, 2018; in the data active = inhibition above about 50%
# TEAD-YAP block = TEAD-YAP interaction inhibition, primary screen, TEAD-YAP interaction inhibitor project, luminescence, HEK-TIYL cells; hit rate 1.4% among 640,000; AID 1259422, 2018; inhibition, % at 9.12 µM; TEAD-Gal4/YAP UAS-luciferase luminescence; in the data active = inhibition above about 32%
# GPR151 ag = activators of human GPR151, primary screen, cell-based, PathHunter beta-arrestin, luminescence; PathHunter beta-arrestin GPR151 cells; hit rate 1% among 650,000; activation, % at 11.2 µM; G-protein coupled receptor 151 (Homo sapiens), Q8TDV0; in the data active = activation above about 4.9%
# FBW7 act = FBW7 E3 ligase activators, primary screen, biochemical, AlphaScreen, human; hit rate 0.13% among 650,000; normalized activity (activation), % at 26.1 µM; AID 1259310, 2017; F-box/WD repeat-containing protein 7 (Homo sapiens), Q969H0; AlphaScreen FBW7–phospho-cyclin E peptide binding, activator screen; in the data active = normalized activity above about 1.9%;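 also: purified mutant Fbw7 with reduced substrate affinity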
# GPR151 conf act = GPR151 activators, triplicate retest, confirmation, cell-based, PathHunter beta-arrestin, luminescence. shares compounds with GPR151 ag. GPR151 PathHunter beta-arrestin cells, 90 min; % of EA-reagent control over plate median. activation, % at 11.2 µM. 6,700 tested, under 10 active;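 active = mean percent activation across replicates above the confirmation screen cutoff of 4.91%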
# GPR119 ag = GPR119 activators in beta-arrestin cells, counter-screen for GPR151 activator project, cell-based, PathHunter beta-arrestin, luminescence, triplicate; shares compounds with GPR151 ag; 90 min; 0 = compound-well median, 100 = enzyme-acceptor control; activation, % at 11.2 µM; hit rate 0.3% among 6,700; AID 1508611, 2020;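 active = mean percent activation in the counterscreen above 29.09%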;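 also: counterscreen on off-target GPR119 to flag nonselective hits from the GPR151 activator screen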
# Target sequence (Q8TDV5 whole entry, looked up): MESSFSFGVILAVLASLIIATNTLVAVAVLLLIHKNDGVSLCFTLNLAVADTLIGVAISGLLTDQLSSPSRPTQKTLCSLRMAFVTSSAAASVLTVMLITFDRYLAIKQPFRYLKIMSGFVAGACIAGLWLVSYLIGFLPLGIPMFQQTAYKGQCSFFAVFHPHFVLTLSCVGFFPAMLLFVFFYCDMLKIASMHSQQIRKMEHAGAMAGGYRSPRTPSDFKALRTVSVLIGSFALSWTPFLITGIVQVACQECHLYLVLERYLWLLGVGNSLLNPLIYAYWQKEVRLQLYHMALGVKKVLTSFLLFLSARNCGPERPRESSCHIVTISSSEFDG
# A number is an active result; - = inactive; . = no result shown; ! = not confirmed by another sample. This is a sample that favours compounds with a hit; in the whole collection about 3.5% have one here.
SMILES,MITF inh,TEAD-YAP block,GPR151 ag,FBW7 act,GPR151 conf act,GPR119 ag
NS(=O)(=O)c1ccc(CCNC(=O)CN2C(=O)C3C4C=CC(C4)C3C2=O)cc1 (configuration not stated),-,-,8.1,-,-,-
NC(=O)c1cc(-c2ccc3c(c2)OCO3)no1,-,-,5.7,-,-,-
O=C1/C(=C\N2CCCC2)c2ccccc2C(=O)N1c1ccccc1,-,-,5.0,-,-,-
COc1cc2c(cc1OC)n(CC(=O)NCc1ccco1)n1c(C)cc(=O)nc21,-,-,-,-,.,.
O=C(Nc1ccc(N2CCC(NCCN3CCNC3=O)CC2)cc1)C1CCCC1,-,-,6.3,-,-,-
CC(=O)Nc1ccc(Nc2cc(N3CCCC3CO)ncn2)cc1 (configuration not stated),-,-,5.2,-,-,-
O=C(NCCC1=CCCCC1)C1CC(=O)N(C2CCCC2)C1 (configuration not stated),-,-,5.5,-,-,-
COc1ccc(C2C(=O)N(C3CCCC3)CC(=O)N2Cc2cccs2)cc1 (configuration not stated),-,-,11.0,-,-,-
Cc1[nH]nc(NCc2ccco2)c1[N+](=O)[O-],-,-,-,-,.,.
COc1ccc2cc3cc(C(=O)NCc4ccc5c(c4)OCO5)sc3nc2c1,-,-,-,-,.,.
CC(NC(=O)c1cnccn1)c1nc(-c2ccc(Cl)cc2)n[nH]1 (configuration not stated),-,-,8.1,-,-,-
Cc1ccc(C(=O)NNC(=O)CCC(=O)O)cc1,-,-,-,-,.,.
c1ccc(CN2CCC(Nc3nccc(NC4CC4)n3)CC2)cc1,-,-,-,-,.,.
O=C(CCC1=NS(=O)(=O)c2ccccc2N1)Nc1ccccc1,-,-,6.2,-,-,-
c1ccc(CN2CCC(N3CCN(C4CCCCC4)CC3)CC2)cc1,-,-,-,-,.,.
COCCCn1c(-c2ccc(F)cc2)nc2c(c(=O)c3ccccc3n2C)c1=O,-,-,5.9,-,-,-
O=C(c1cccc(OC2CCN(CC3CC=CCC3)CC2)c1)N1CCOCC1 (configuration not stated),-,-,-,-,.,.
c1cc(-n2cnc(N3CCOCC3)n2)ccc1Nc1ncc2cc(-c3cn[nH]c3)ccc2n1,-,-,-,-,.,.
Cc1ccccc1-n1c(C)cc(C=O)c1C,-,-,-,-,.,.
COCCNC(=O)c1ccc2nc(N3CCOCC3)sc2c1,-,-,-,-,.,.
Fc1ccccc1OCCN1CCOCC1,-,-,-,-,.,.
CCc1ccc(-n2c(C)nc3cc(C(=O)NCCc4ccc(OC)c(OC)c4)ccc32)cc1,-,-,5.1,-,-,-
CCOc1ccc(NC(=O)CC2(c3ccc(OC)cc3)C(=O)c3ccccc3C2=O)cc1,-,-,5.4,-,-,-
Cc1ccc(N2C(=O)c3cc([N+](=O)[O-])cc4cc([N+](=O)[O-])cc(c34)C2=O)cc1,-,-,-,-,.,.
Cc1nnc2ccc(OCCNC(=O)Nc3ccc(F)cc3F)nn12,-,-,-,-,.,.
SMILES,MITF inh,TEAD-YAP block,GPR151 ag,FBW7 act,GPR151 conf act,GPR119 ag
COc1ccccc1NC(=O)[C@H]1O[C@@H]2OC(C)(C)O[C@@H]2[C@H]2OC(C)(C)O[C@H]21,-,-,6.9,-,-,-
COc1ccc(C2=NN(C(=O)c3cc(OC)c(OC)c(OC)c3)C(c3ccc(OC)c(OC)c3)C2)cc1OC (configuration not stated),-,-,-,-,.,.
Cc1ccc(S(=O)(=O)N2N=C3CCCCC3C2(O)C(F)(F)F)cc1 (configuration not stated),-,-,-,-,.,.
O=C(O)C1Nc2ccc(Oc3ccccc3)cc2C2C=CCC12 (configuration not stated),-,-,-,-,.,.
CCOC(=O)CN1CC(O)=C(C=NCc2ccccc2)C1=O,-,-,7.4,-,-,-
COc1ccc(NC(=O)CCCCCN2C(=O)c3cccc([N+](=O)[O-])c3C2=O)c(OC)c1,-,-,7.9,-,-,-
COc1ccc(/C=C2N=C(/C=C/c3ccc(Cl)cc3Cl)OC\2=O)c(OC)c1OC,-,-,-,-,.,.
O=C(NCCO)C1CCCN(c2cccc3c2C(=O)N(C2CCCCCCC2)C3=O)C1 (configuration not stated),-,-,5.8,-,-,-
CCN(CC)C(=O)C1CCCN(c2nc(Nc3cc(OC)c(OC)c(OC)c3)nc(N(CC)CC)n2)C1 (configuration not stated),-,-,14,-,-,-
COc1ccc(/C(N)=N/OC(=O)COc2ccc(Br)cc2)cc1OC,-,-,-,-,.,.
COc1ccc(C2C(C(=O)OCC(C)C)=C(C)NC3=C2C(=O)CC(c2ccc(Cl)cc2)C3)cc1 (configuration not stated),-,-,5.5,-,-,-
COc1cccc(OC)c1C(=O)Nc1nc2cc3c(cc2s1)OCCO3,-,-,-,-,.,.
CC1(C)NC(=O)N(c2ccc([N+](=O)[O-])c(C(F)(F)F)c2)C1=O,-,-,5.5!,-,-,-
CCOc1ccc2nc(SCCC(=O)Nc3ccc(OC)cc3)sc2c1,-,-,-,-,.,.
CN1CCOc2cc(S(=O)(=O)Nc3ccccc3F)ccc21,-,-,15.9,-,-,-
CCC(COC)NC(=O)C1CCN(c2nc(C)c3ccc(S(C)(=O)=O)cc3n2)CC1 (configuration not stated),-,-,-,-,.,.
N#C/C(=C\c1ccsc1)C(=O)NC1CCCCC1,-,-,-,-,.,.
COc1ccc(/C(O)=C2/C(=O)C(=O)N(CCCO)C2c2cccc(Cl)c2)cc1F (configuration not stated),-,-,6.8,-,-,-
NC(=O)NC(CC(=O)O)c1cccc(Oc2ccccc2)c1 (configuration not stated),-,-,-,-,.,.
CC(NC(=O)Nc1ccc(S(N)(=O)=O)cc1)(C(F)(F)F)C(F)(F)F,-,-,4.9,-,-,-
Cc1ccccc1NC(=O)NC1(C(=O)N2CCN3CCCC3C2)CCCCC1 (configuration not stated),-,-,12,-,-,-
Cc1cc(NC(=O)c2ccco2)nc2c1c(=O)oc1ccccc12,-,-,-,-,.,.
Cc1nnsc1C(=O)Nc1ccc2c(c1)OCO2,-,-,-,-,.,.
CC(C)N(CCNC(=O)c1cccc(Nc2ccnn2C)n1)C(C)C,-,-,6.1,-,-,-
O=C(COc1ccc(Cl)cc1Cl)N/N=C\c1ccc([N+](=O)[O-])s1,-,-,5.7,-,-,-
Cc1ccc2cc(C#N)c(N3CCCN(S(=O)(=O)c4ccc(F)cc4)CC3)nc2c1C,-,-,-,-,.,.
COc1ccc(/C=C2\N=C(c3ccc(C)cc3)NC2=O)cc1,-,-,-,-,.,.
Cc1sc2ncn(CC(=O)NC3CCCCCC3)c(=O)c2c1S(=O)(=O)N1CCOCC1,-,-,-,-,.,.
CC1(C)CC2CC(C)(CN2C(=O)C2CC(c3ccc(Cl)cc3)=NO2)C1 (configuration not stated),-,-,-,-,.,.
